Reference: PubChem BioAssay (EPA / NIEHS)
Results filed as inconclusive are left out. Active and inactive are the calls of the source. How the source made its calls, unless noted: active means hit-call score of the fitted dose curve at least 0.9, where 1 is the maximum; inactive means score below 0.9.

What was measured:
[1] = ATG_TAL_CIS: Attagene CIS-FACTORIAL HepG2 Assay for human TAL Basal Promoter (AID 2282966); conditions: HepG2 Attagene cis-factorial TAL promoter reporter; actives raise or lower the signal;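 further: background control endpoint measuring basal TAL promoter reporter mRNA not a specific factor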
Outline: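 Basal-promoter background-control endpoint from a multiplexed HepG2 reporter panel. Cells were exposed 24 h, then reporter mRNA was read by RT-PCR/CE fluorescence and fitted in both directions relative to DMSO.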

[2] = ATG_TGFb_CIS: Attagene CIS-FACTORIAL HepG2 Assay for human Transforming Growth Factor (TGF) (AID 2282967); conditions: HepG2 Attagene CIS TGFb reporter, mRNA transcription; actives raise or lower the signal
Outline: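 Transcript-level reporter readout: HepG2 transfectants, 24 h exposure, RNA to cDNA, reporter-specific PCR, fluorescent primer extension, capillary sizing against ROX standards. Gain- or loss-of-signal relative to DMSO.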

[3] = ATG_VDRE_CIS: Attagene CIS-FACTORIAL HepG2 Assay for human Vitamin D Receptor Element (VDRE) (AID 2282968); conditions: HepG2 VDRE cis-reporter transcription, actives raise or lower the signal
Outline: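 Transient MRTU transfection of HepG2, 24 h compound exposure. Readout: reporter transcripts via RT-PCR and capillary electrophoresis, fluorescence. Bidirectional fit vs DMSO.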

[4] = molecular target: X-box-binding protein 1 (Homo sapiens) (UniProt P17861); assay: ATG_Xbp1_CIS: Attagene CIS-FACTORIAL HepG2 Assay for human X-box Binding Protein 1 (XBP1) (AID 2282972); conditions: HepG2 XBP1 cis-element reporter, Attagene multiplex; actives raise or lower the signal
X-box-binding protein 1 (Homo sapiens), sequence (P17861 whole entry, looked up): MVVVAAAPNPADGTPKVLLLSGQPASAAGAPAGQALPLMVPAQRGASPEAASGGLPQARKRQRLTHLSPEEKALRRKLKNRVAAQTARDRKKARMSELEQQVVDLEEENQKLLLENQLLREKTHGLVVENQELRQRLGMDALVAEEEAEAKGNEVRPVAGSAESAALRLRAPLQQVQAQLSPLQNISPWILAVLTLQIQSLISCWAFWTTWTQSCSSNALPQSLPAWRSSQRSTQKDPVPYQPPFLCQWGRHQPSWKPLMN
Outline: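 Changes in reporter transcript abundance, read by RT-PCR and capillary electrophoresis, reflect endogenous transcription factor activity. Transfected HepG2 cells received compound for 24 hours; DMSO defined baseline for bidirectional analysis.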

[5] = ATG_M_19_TRANS: Attagene TRANS-FACTORIAL HepG2 Assay for M19 Transcription Factor (Internal Marker) (AID 2282974; active means hit-call score of the fitted dose curve at least 0.9, where 1 is the maximum); conditions: HepG2 Attagene TRANS-FACTORIAL M19 internal marker reporter
Outline: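 After transfection of HepG2 with GAL4-UAS-driven reporter constructs, cells are dosed for 24 h. Total RNA is reverse-transcribed, reporter sequences PCR-amplified and labelled, then HpaI-digested and sized by capillary electrophoresis.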

[6] = ATG_GAL4_TRANS: Attagene TRANS-FACTORIAL HepG2 Assay for GAL4 (Internal Marker) (AID 2282976; active means hit-call score of the fitted dose curve at least 0.9, where 1 is the maximum); conditions: HepG2 Attagene TRANS GAL4 internal marker reporter
Outline: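 Background-control readout: GAL4-UAS reporter transcript in transiently transfected HepG2 cells after 24 h compound exposure. Measured by RT-PCR, 6-FAM primer extension, HpaI digest and capillary electrophoresis; gain-of-signal fit versus DMSO.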

[7] = molecular target: Estrogen receptor (Homo sapiens) (UniProt P03372); assay: ATG_ERa_TRANS: Attagene TRANS-FACTORIAL HepG2 Assay for human Estrogen Receptor alpha (ERa) (AID 2282970; active means hit-call score of the fitted dose curve at least 0.9, where 1 is the maximum); conditions: HepG2 Attagene TRANS ERa GAL4 reporter, mRNA
Estrogen receptor (Homo sapiens), sequence (P03372 whole entry, looked up, the tested form may be a part): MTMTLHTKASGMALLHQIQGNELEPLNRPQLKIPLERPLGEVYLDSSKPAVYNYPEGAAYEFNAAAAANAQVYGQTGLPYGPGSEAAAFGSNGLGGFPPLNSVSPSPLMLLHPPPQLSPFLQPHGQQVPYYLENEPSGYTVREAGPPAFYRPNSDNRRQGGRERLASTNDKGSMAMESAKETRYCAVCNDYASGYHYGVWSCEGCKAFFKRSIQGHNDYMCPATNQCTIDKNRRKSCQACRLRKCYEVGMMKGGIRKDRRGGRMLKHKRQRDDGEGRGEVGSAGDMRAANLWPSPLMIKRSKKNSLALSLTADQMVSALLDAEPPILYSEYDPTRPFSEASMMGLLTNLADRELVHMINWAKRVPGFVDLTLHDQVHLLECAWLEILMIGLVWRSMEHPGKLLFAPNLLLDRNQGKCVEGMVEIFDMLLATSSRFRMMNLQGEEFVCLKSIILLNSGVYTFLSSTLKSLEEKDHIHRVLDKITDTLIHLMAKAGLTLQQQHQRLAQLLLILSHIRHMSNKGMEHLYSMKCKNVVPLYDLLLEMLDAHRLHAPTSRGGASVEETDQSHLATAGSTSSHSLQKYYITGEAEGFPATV
Outline: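 Gal4-fusion ERa transactivation, measured as reporter transcript level in transiently transfected HepG2 cells. Exposure 24 h; RT-PCR plus capillary electrophoresis with fluorescence detection.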

[8] = molecular target: Estrogen-related receptor gamma (Homo sapiens) (UniProt P62508); assay: ATG_ERRg_TRANS: Attagene TRANS-FACTORIAL HepG2 Assay for human Estrogen-Related Receptor gamma (ERRg) (AID 2282977; active means hit-call score of the fitted dose curve at least 0.9, where 1 is the maximum;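 further: hits increase reporter signal over DMSO so potencies reflect activators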); conditions: HepG2 Attagene TRANS reporter, ERRg transactivation
Estrogen-related receptor gamma (Homo sapiens), sequence (P62508 whole entry, looked up, the tested form may be a part): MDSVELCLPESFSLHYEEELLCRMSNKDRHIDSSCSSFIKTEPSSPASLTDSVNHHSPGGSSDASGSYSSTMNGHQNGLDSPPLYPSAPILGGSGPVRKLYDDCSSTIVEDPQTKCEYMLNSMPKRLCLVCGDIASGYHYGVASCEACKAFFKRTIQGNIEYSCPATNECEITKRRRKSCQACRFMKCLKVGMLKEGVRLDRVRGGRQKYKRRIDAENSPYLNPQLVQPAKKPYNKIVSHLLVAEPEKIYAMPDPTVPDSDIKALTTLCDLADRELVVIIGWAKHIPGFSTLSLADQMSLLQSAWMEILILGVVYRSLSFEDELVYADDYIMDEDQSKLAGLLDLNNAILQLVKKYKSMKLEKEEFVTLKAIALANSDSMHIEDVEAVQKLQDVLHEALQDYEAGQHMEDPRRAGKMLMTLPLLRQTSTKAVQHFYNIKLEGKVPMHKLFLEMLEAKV
Outline: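 Readout: fluorescent reporter-mRNA fragments resolved by capillary electrophoresis after RT-PCR and HpaI cut. Cells: transiently transfected HepG2 carrying GAL4-UAS reporters driven by exogenous NR-Gal4 chimeras, dosed 24 h. Activity fitted upward relative to DMSO baseline.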

[9] = molecular target: Steroid hormone receptor ERR1 (Homo sapiens) (UniProt P11474); assay: ATG_ERRa_TRANS: Attagene TRANS-FACTORIAL HepG2 Assay for human Estrogen-Related Receptor alpha (ERRa) (AID 2282971; active means hit-call score of the fitted dose curve at least 0.9, where 1 is the maximum); conditions: HepG2 Attagene TRANS reporter, ERRa transactivation
Steroid hormone receptor ERR1 (Homo sapiens), sequence (P11474 whole entry, looked up, the tested form may be a part): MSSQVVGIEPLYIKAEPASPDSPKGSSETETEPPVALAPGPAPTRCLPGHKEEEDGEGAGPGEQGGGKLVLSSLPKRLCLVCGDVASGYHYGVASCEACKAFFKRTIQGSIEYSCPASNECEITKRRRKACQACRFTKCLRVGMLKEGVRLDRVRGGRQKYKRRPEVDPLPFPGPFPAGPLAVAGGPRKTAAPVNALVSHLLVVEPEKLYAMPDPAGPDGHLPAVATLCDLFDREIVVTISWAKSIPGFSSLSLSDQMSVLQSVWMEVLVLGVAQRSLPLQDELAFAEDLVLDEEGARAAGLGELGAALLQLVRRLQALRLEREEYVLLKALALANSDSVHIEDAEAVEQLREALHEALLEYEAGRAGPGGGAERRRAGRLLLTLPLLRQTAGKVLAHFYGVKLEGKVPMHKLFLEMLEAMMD
Outline: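 HepG2 cells transiently transfected with GAL4-UAS reporter units and chimeric NR-Gal4 constructs; after 24 hour compound incubation, reporter mRNA quantified by RT-PCR, fluorescent labelling and capillary electrophoresis, gain of signal versus DMSO.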

[10] = molecular target: Glucocorticoid receptor (Homo sapiens) (UniProt P04150); assay: ATG_GR_TRANS: Attagene TRANS-FACTORIAL HepG2 Assay for human Glucocorticoid Receptor (GR) (AID 2282978; active means hit-call score of the fitted dose curve at least 0.9, where 1 is the maximum;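 further: activators score as hits since higher reporter transcript over DMSO is fitted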); conditions: HepG2 Attagene TRANS GR reporter, mRNA transcription
Glucocorticoid receptor (Homo sapiens), sequence (P04150 whole entry, looked up): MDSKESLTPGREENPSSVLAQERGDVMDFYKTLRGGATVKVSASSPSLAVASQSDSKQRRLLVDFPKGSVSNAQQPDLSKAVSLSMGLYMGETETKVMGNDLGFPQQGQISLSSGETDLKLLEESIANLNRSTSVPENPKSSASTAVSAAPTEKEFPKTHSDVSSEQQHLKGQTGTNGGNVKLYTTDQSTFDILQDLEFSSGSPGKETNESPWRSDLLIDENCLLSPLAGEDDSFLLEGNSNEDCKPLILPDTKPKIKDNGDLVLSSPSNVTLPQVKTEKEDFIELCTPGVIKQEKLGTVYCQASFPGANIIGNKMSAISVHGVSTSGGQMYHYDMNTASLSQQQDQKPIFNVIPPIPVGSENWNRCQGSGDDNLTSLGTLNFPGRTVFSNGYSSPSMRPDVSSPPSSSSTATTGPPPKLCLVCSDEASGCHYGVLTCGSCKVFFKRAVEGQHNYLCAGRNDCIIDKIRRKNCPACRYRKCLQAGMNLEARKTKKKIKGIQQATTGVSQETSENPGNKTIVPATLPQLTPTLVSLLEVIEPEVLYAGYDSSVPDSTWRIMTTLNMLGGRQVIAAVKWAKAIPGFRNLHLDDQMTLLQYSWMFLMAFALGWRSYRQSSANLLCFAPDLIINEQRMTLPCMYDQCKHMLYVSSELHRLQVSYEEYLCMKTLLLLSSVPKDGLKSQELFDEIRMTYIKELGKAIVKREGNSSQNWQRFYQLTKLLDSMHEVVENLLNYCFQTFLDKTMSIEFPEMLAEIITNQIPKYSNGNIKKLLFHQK
Outline: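 Multiplexed TRANS reporter system, HepG2; 24 h exposure; RNA → oligo(dT) RT → reporter-specific PCR → 6-FAM primer extension → HpaI cut → CE fluorescence. Gain-of-signal vs DMSO.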

Measured: AC50

CC(C)CCCCCCCOC(=O)CCCCC(=O)OCCCCCCCC(C)C
inactive: [1] | [2] | [3] | [4] | [5] | [6]

O=c1[nH]c2ccc(S(=O)CCN3CCC(Cc4ccc(F)cc4)CC3)cc2o1 (stereo not drawn)
active: [3] 55.1 µM
inactive: [1] | [2] | [7] | [6] | [8]

CCOC(=O)c1ccc(C2CCC(NC[C@H](O)COc3ccc(O)c(NS(C)(=O)=O)c3)CC2)cc1 (stereo partly drawn)
active: [3] 48.5 µM | [4] 54.4 µM
inactive: [1] | [2] | [9] | [5] | [8]

Nc1nc2ncc(CNc3ccc(C(=O)N[C@@H](CCC(=O)O)C(=O)O)cc3)nc2c(=O)[nH]1
inactive: [1] | [2] | [3] | [4] | [5] | [6]

COc1ccc(/C=C/S(=O)(=O)NC(=O)c2ccc(C)cc2Cl)cc1
inactive: [1] | [2] | [3] | [4] | [5]

Oc1ccc2c(c1)-c1ccccc1C2
inactive: [1] | [2] | [6]
active: [3] 28.8 µM | [4] 57.7 µM

NC(=O)NO
inactive: [1] | [2] | [3] | [4] | [6]

C1N2CN3CN1CN(C2)C3
inactive: [1] | [2] | [3] | [4] | [5] | [6]

CC(C)CC(C)(O)C#CC(C)(O)CC(C)C (stereo not drawn)
inactive: [1] | [2] | [3] | [4] | [5]

CN(C)c1ccc(N=NS(=O)(=O)O)cc1
inactive: [1] | [2] | [3] | [4] | [6] | [10]

CNCc1ccc(NC(=O)c2c[nH]c3c2C(=O)CCC3)cc1
not listed: [4] | [7]
inactive: all other assays above

O=C(O)c1cc(N=Nc2ccc(S(=O)(=O)Nc3ccccn3)cc2)ccc1O
inactive: [1] | [2] | [3] | [5] | [6]

CCOC(=O)CC(CC(=O)OCC)(OC(C)=O)C(=O)OCC
inactive: [1] | [2] | [3] | [5]

Nc1ccc(Nc2ccccc2)cc1
inactive: [1] | [2] | [4] | [5]
active: [7] 24.5 µM

CC(C)CCCCCCOC(=O)c1ccc(C(=O)OCCCCCCC(C)C)c(C(=O)OCCCCCCC(C)C)c1
inactive: [1] | [2] | [3] | [6]
